High-throughput results (PubChem)
Shown are actives, neighbours in structure and some others; about 19% of the full set was active somewhere.
TDP1 cell noCPT = qHTS for Inhibitors of human tyrosyl-DNA phosphodiesterase 1 (TDP1): qHTS in cells in absence of CPT; DT40 Tdp1-/- hTDP1 cells, no CPT, ATP luminescence, 48 h; Potency, µM (doses to about 46.2 µM), for inactives: at the highest dose activity change, negative = growth inhibition, most hits filed as inhibitors; 420,000 tested, 15% active; AID 686978, 2013; further: potency means the concentration at half of the fitted maximal effect; nearly all actives have a fitted effect of over 55% in size
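Readout: luminescence from CellTiter-Glo after 30 min in the dark at RT. Cells: DT40 Tdp1-/- with stable hTDP1, 400/well. Exposure: compounds alone, ≥48 hr, 37 °C.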
IL-1B inflam inh = qHTS for Inhibitors of Inflammasome Signaling: IL-1-beta AlphaLISA Primary Screen; THP-1 LPS/ATP IL-1B secretion, AlphaLISA, 16 h; active compounds read low; activity change, % at 57.5 µM; 360,000 tested, 4.7% active; AID 743279, 2014; in the data active means activity change below about -50%; inconclusive means mostly about -30% to -49%
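THP-1 cells pretreated 1 hr with compounds (up to 57.5 uM final), then stimulated with LPS (250 ng/mL final) plus ATP (1.25 mM final); secreted IL-1B measured by AlphaLISA after 16 hr, decreased signal indicating inhibition.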
TDP1 inh = qHTS Assay for Inhibitors of Tyrosyl-DNA Phosphodiesterase (TDP1); recombinant TDP1, AlphaScreen DNA substrate cleavage; Potency, µM (series often up to 130 µM), without a hit: at the highest dose activity change, negative = inhibition, usual class: inhibitors; 350,000 tested, 0.28% active; AID 485290, 2010; further: potency means the concentration at half of the fitted maximal effect; nearly all actives have a fitted effect of over 40% in size
Target sequence (Q9NUW8 whole entry, looked up): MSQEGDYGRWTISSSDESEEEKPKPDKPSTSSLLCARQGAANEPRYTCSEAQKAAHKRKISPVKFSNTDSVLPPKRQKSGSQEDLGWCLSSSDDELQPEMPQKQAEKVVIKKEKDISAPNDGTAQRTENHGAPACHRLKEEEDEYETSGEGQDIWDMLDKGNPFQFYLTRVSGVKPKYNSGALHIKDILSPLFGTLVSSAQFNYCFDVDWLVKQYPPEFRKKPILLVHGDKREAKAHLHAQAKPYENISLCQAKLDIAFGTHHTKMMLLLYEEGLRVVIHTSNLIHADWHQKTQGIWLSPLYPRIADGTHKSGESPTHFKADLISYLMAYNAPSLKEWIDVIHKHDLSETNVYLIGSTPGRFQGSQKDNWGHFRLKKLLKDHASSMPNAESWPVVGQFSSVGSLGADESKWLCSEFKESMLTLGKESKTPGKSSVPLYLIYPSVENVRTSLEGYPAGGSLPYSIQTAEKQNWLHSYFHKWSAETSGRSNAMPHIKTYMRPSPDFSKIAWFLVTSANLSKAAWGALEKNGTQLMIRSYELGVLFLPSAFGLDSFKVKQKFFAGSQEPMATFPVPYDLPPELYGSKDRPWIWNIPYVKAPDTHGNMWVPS
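Recombinant E. coli-expressed Tdp1 (1 nM) preincubated with compound 15 min at RT, then 5'-biotin/3'-phosphotyrosine-FITC DNA substrate (15 nM) added for 5 min. AlphaScreen beads (10 ug/ml) added, 10 min RT; tyrosine-FITC cleavage read as signal loss.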
ELG1 repair inh = qHTS screen for small molecules that inhibit ELG1-dependent DNA repair in human embryonic kidney (HEK293T) cells expressing luciferase-tagged ELG1 | 330,000 tested, 2.3% active | Potency, µM (highest dose often 46.1 µM), for inactives: at the highest dose activity change, negative = inhibition, most hits filed as inhibitors | HEK293T ELG1-luciferase reporter, luminescence, 16 h; DNA damage induced by 5-fluorouridine; further: potency means the concentration at half of the fitted maximal effect; nearly all actives have a fitted effect of over 55% in size
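5-Fluorouridine DNA damage + compound/DMSO, 2,000 cells/well, 16 h, 37 °C/5% CO2. ONE-Glo, 30 min RT, luminescence. Readout = decrease in reporter signal.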
DT40 TDP1 CPT = qHTS for Inhibitors of human tyrosyl-DNA phosphodiesterase 1 (TDP1): qHTS in cells in presence of CPT. chicken DT40 Tdp1-/-;hTDP1 cells + 20 nM CPT, ATP luminescence, 48 h. Potency, µM (highest dose often 46.2 µM), inactives show at the highest dose activity change, negative = growth inhibition, usual class: inhibitors. 420,000 tested, 12% active. AID 686979, 2013; further: potency means the concentration at half of the fitted maximal effect; nearly all actives have a fitted effect of over 55% in size
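Cell growth measured by CellTiter-Glo luminescence after a minimum 48 h, 37 C compound exposure with 20 nM CPT in Tdp1-knockout DT40 cells stably expressing hTDP1, seeded 400/well; qHTS titration format.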
Giardia kill = Small Molecules that selectively kill Giardia lamblia: qHTS; 340,000 tested, 0.15% active; activity change, % at 7.66 µM, hits read low; Giardia lamblia trophozoite viability; in the data active means activity change below about -80%; inconclusive means between about -30% and that limit;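 further: parasites exposed to compound for two days anaerobically before the ATP read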
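Trophozoites 100 cells/well + cpd; 48 hrs, 37 deg C, anaerobic. ATPLite 1-Step added, 15-30 min RT, luminescence read (ATP-based viability).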
The depositor's hits bear a star; [ ] = remark or other dose. Unless noted, the call rests on the fitted dose curve; in most records, active means well fitted curve in the direction sought with a large enough effect; inconclusive means small, poorly fitted or top-dose-only effect, or another doubt; inactive means no such curve, though single readings can be large; an effect the other way counts as inactive or inconclusive. On the % scale 0 is the no-effect control and ±100 the full control effect.

`CCOc1ccc(N(CC(=O)Nc2cccc(Cl)c2)S(=O)(=O)c2c(C)noc2C)cc1` gave TDP1 cell noCPT 12µM*, IL-1B inflam inh -17, TDP1 inh -1%, ELG1 repair inh inconclusive, DT40 TDP1 CPT 13µM* and Giardia kill inconclusive.
Screening Cc1cc(C(=O)N/N=C\c2cc(C(C)(C)C)ccc2O)n[nH]1 returned TDP1 cell noCPT 3.3µM*, IL-1B inflam inh 198, TDP1 inh 7%, ELG1 repair inh -1%, DT40 TDP1 CPT 21µM* and Giardia kill -5.
For Cc1cc(C)n(C(C)CC(=O)NCc2ccc(N(C)C)cc2)n1 (stereo not given) the results were TDP1 cell noCPT -6%, TDP1 inh 3% and DT40 TDP1 CPT -17%.
Screening Cc1oc(-c2ccc(C(=O)NCCCOC(C)C)cc2)nc1CS(=O)(=O)c1ccccc1 returned TDP1 cell noCPT inconclusive, TDP1 inh 6% and DT40 TDP1 CPT inconclusive.
Screening COc1ccc(OC)c(C(C(=O)NC2CCCCC2)N(C(=O)c2ccccn2)c2cccnc2)c1 (stereo not given) returned TDP1 cell noCPT -18%, IL-1B inflam inh -7, TDP1 inh 1%, ELG1 repair inh 3%, DT40 TDP1 CPT 2% and Giardia kill -13.
Screening Cc1cccc(Nc2nc(NCc3ccco3)nc(N3CCOCC3)n2)c1 returned TDP1 cell noCPT inconclusive, IL-1B inflam inh -19, TDP1 inh 12%, ELG1 repair inh inconclusive, DT40 TDP1 CPT inconclusive and Giardia kill -13.
`N#CCCn1cc(C=C(C#N)C#N)c(-c2ccc(Cl)cc2)n1` gave TDP1 cell noCPT inconclusive, IL-1B inflam inh -28, TDP1 inh -10%, ELG1 repair inh 9%, DT40 TDP1 CPT 16µM* and Giardia kill -26.
`COc1ccc(NC(=O)N2CCCC(C(=O)NCc3ccccc3F)C2)cc1` (stereo not given) gave TDP1 cell noCPT -2%, IL-1B inflam inh 14, TDP1 inh 9%, ELG1 repair inh -19%, DT40 TDP1 CPT -11% and Giardia kill -3.
For CCC(CC)COC(=O)C1=C(C)NC(=O)NC1c1ccc2c(c1)OCO2 (stereo not given) the results were TDP1 cell noCPT inconclusive, IL-1B inflam inh -79*, TDP1 inh 2%, ELG1 repair inh -17%, DT40 TDP1 CPT -12% and Giardia kill -24.
O=C(Cc1ccccc1)Nc1nccs1 was read as TDP1 cell noCPT -14%, IL-1B inflam inh -5, ELG1 repair inh 1%, DT40 TDP1 CPT -17% and Giardia kill inconclusive.
O=C(Nc1ccc(F)cc1)C1(S(=O)(=O)c2ccc(Cl)cc2)CC1 was read as TDP1 cell noCPT -9%, IL-1B inflam inh -1, TDP1 inh 1%, ELG1 repair inh 7%, DT40 TDP1 CPT 1% and Giardia kill 0.
For CCCCCOc1ccc(C(=O)NCC(=O)NCC(=O)OCC)cc1 the results were TDP1 cell noCPT 21µM*, IL-1B inflam inh 31, TDP1 inh 3%, ELG1 repair inh inconclusive, DT40 TDP1 CPT 18µM* and Giardia kill 12.
Screening Cc1ccc(S(=O)(=O)N2CCN(C(=O)c3ccccc3OCc3c(C)noc3C)CC2)cc1 returned TDP1 cell noCPT inconclusive, IL-1B inflam inh 15, TDP1 inh 4%, ELG1 repair inh -12%, DT40 TDP1 CPT 18µM* and Giardia kill -24.
For CCOCCn1c(=NC(=O)c2cc(Cl)sc2Cl)sc2cc(S(N)(=O)=O)ccc21 the results were TDP1 inh 2% and ELG1 repair inh 14%.
`Cc1ccc(-n2ncc3c(N4CCN(c5ccc(F)cc5)CC4)ncnc32)cc1` gave TDP1 cell noCPT 11%, TDP1 inh 13% and DT40 TDP1 CPT -2%.
`Cc1ccc(CNS(=O)(=O)c2c(C)[nH]c(=O)[nH]c2=O)cc1` gave TDP1 cell noCPT 17%, IL-1B inflam inh 8, ELG1 repair inh 6%, DT40 TDP1 CPT -4% and Giardia kill 4.
For c1coc(Cn2c(-c3ccco3)nc3ccccc32)c1 the results were TDP1 cell noCPT inconclusive, IL-1B inflam inh 12, TDP1 inh 0%, ELG1 repair inh inconclusive, DT40 TDP1 CPT inconclusive and Giardia kill -12.
COC(=O)C1(C(=O)OC)C[C@H](/C=C/c2ccccc2)N(Cc2ccccc2OC)[C@@H]1c1cccc(Br)c1 was read as TDP1 cell noCPT inconclusive, IL-1B inflam inh 3 and DT40 TDP1 CPT inconclusive.
`CCc1c(C(=O)NCCc2ccc(OC)c(OC)c2)[nH]c(C)c1C(C)=O` gave TDP1 cell noCPT inconclusive, IL-1B inflam inh 12, TDP1 inh 1%, ELG1 repair inh -12%, DT40 TDP1 CPT inconclusive and Giardia kill 7.
`CSc1nc(N2CCOCC2)nc2ccc(C)cc12` gave TDP1 cell noCPT inconclusive, IL-1B inflam inh -15, ELG1 repair inh inconclusive, DT40 TDP1 CPT inconclusive and Giardia kill 6.
For CSc1nc(N)nc2c1ncn2CC(=O)NCC(c1ccccc1)c1ccccc1 the results were TDP1 cell noCPT 21µM*, IL-1B inflam inh 25, TDP1 inh 2%, ELG1 repair inh inconclusive, DT40 TDP1 CPT 15µM* and Giardia kill 10.
For CCOC(=O)Cn1c(COc2ccccc2OC)[n+](C)c2ccccc21 the results were TDP1 cell noCPT -5%, IL-1B inflam inh 23, DT40 TDP1 CPT inconclusive and Giardia kill -17.
For CCCCn1c(N)c(N(Cc2ccccc2OC)C(=O)c2cc(CC)c(C)s2)c(=O)[nH]c1=O the results were TDP1 cell noCPT 3%, IL-1B inflam inh -11, TDP1 inh 2%, ELG1 repair inh 3%, DT40 TDP1 CPT -1% and Giardia kill -7.
Cc1cccc(C)c1-n1c(C)cc(/C=N/NC(N)=S)c1C was read as TDP1 cell noCPT 8.2µM*, IL-1B inflam inh 80, TDP1 inh 9%, ELG1 repair inh 6%, DT40 TDP1 CPT 7.3µM* and Giardia kill 2.
